Assay outcomes deposited in PubChem by National Center for Advancing Translational Sciences (NCATS).
TGFb inhibitor = blocks TGF-b signaling; HepG2 CAGA-GFP TGF-b/SMAD3 reporter, GFP fluorescence, 18 h; TGF-beta stimulated, 500 pg/mL final; hit rate 1.2% among 410,000; Potency, µM (titrated, usually from 46.1 µM), for inactives: at the highest dose activity, negative = inhibition, most hits filed as inhibitors; AID 588855; also: potency is read from the fitted curve at half-maximal effect; % is scaled to controls: 0 for no effect and ±100 for the full control effect; nearly all actives have a fitted effect of over 65% in size
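HEPG2 CAGA-GFP reporter cells (1000/well, DMEM with 1% FBS) received compounds, then recombinant TGF-beta at 500 pg/mL final for 18 hours at 37 degrees C. Per-cell GFP summed per well was normalised to unstimulated and stimulated DMSO controls before curve fitting.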
DRD3 antagonist = D3 dopamine receptor (human) antagonism | hit rate 2.5% among 360,000 | AID 652054 | P35462 | D3R cells, DiscoveRx beta-arrestin luminescence, antagonist mode; active compounds read low | max response, negative = inhibition, %; in the data active = max response below about -50%; inconclusive = no clear call, values can overlap the other calls; also: % is scaled to controls: 0 for no effect and ±100 for the full control effect
Target sequence (P35462 whole entry, looked up): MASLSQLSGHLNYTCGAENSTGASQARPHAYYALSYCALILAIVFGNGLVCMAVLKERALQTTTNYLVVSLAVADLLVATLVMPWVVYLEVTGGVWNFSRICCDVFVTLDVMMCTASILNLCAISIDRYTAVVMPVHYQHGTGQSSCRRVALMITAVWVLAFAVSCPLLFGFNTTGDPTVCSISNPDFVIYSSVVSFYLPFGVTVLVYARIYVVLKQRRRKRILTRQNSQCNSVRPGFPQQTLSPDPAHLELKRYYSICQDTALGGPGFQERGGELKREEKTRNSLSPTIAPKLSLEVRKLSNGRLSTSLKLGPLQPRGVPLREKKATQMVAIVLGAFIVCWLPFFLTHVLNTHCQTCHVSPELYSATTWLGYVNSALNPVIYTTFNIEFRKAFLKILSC
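Cells expressing the human receptor were seeded at 1500 cells/well, incubated overnight at 37 degrees C in 5% CO2, then exposed to library compounds with dopamine controls for 90 minutes at 37 degrees C before luminescent detection.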
HepG2 tox = HepG2 cytotoxicity, counter-screen for TGF-b inhibitors. HepG2 CAGA-GFP viability, ATP luminescence, 18 h. Potency, µM (highest dose often 46.1 µM), inactives show at the highest dose activity change, negative = cytotoxicity, actives largely listed as cytotoxic. hit rate 0.76% among 410,000. AID 588856; also: potency is read from the fitted curve at half-maximal effect
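HepG2 CAGA-GFP cells (1000/well, DMEM with 1% FBS) received compound, then TGF-beta at 500 pg/mL final, and were incubated 18 hours at 37 degrees C. Viability was read by CellTiter-Glo luminescence. Media-only wells were set as complete cell-killing and DMSO as no toxicity.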
ATXN2 expr inh = reduces ATXN2 reporter expression in HEK-293 cells; HEK-293 ATXN2-luciferase reporter, luminescence, 24 h; Potency, µM (highest dose often 57 µM), without a hit: at the top dose activity change, negative = inhibition, usual class: inhibitors; hit rate 0.72% among 360,000; AID 1745845; also: potency is read from the fitted curve at half-maximal effect; % is scaled to controls: 0 for no effect and ±100 for the full control effect; nearly all actives have a fitted effect of over 55% in size
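ATXN2-luciferase reporter cells (luciferase flanked by upstream and downstream ATXN2 gene portions) were treated 24 h at 37 °C with compounds at up to 57 uM. SteadyGlo luminescence gave expression; GF-AFC fluorescence gave viability.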
DRD3 agonist = activates the human D3 dopamine receptor. P35462. D3R DiscoveRx beta-arrestin cells, luminescence, 90 min. max activation, %. hit rate 0.58% among 410,000; in the data active = max activation above about 30%; also: 0% is about no effect
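Agonist mode: compounds and dopamine controls were applied to plated cells for 90 min at 37 degrees C after an overnight attachment at 1500 cells/well. Luminescent read-out followed 30 - 60 minutes at room temperature with DiscoveRx detection reagent.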
ATXN viability = viability counter-screen for ATXN expression inhibitors. Potency, µM (highest dose often 56.7 µM), most hits filed as cytotoxic. hit rate 0.49% among 400,000. S2 cells (HEK-293 line with an ATXN2-luciferase reporter) viability, CellTiter-Fluor protease fluorescence, 24 h. AID 651635; also: potency is read from the fitted curve at half-maximal effect; nearly all actives have a fitted effect of over 40% in size
Numbers without * were called inactive; i = inactive; ? = inconclusive; nt = not tested or not shown. Shown are actives, neighbours in structure and some others; about 4.8% of the full set was active somewhere. Unless noted, calls follow the shape of the dose curve; as a rule, active = well fitted curve in the direction sought with a large enough effect; inconclusive = small, poorly fitted or top-dose-only effect, or another doubt; inactive = no such curve, though single readings can be large; an effect the other way counts as inactive or inconclusive.

SMILES	TGFb inhibitor	DRD3 antagonist	HepG2 tox	ATXN2 expr inh	DRD3 agonist	ATXN viability
Cc1cccc(C)c1NC(=O)C(NC(=O)c1ccccn1)c1ccc([N+](=O)[O-])cc1 (stereo unspecified)	-1%	-52*	-3%	-1%	-5	i
COC(c1ccc2c(c1)CN(C(=O)Cn1nc(C)c3ccccc3c1=O)CCO2)C1CCCCC1 (stereo unspecified)	nt	nt	nt	nt	nt	i
COc1cc(OC)c(C=CS(=O)(=O)Cc2ccc(OC)c(NCC(=O)O)c2)c(OC)c1	nt	nt	nt	-2%	nt	nt
N#C/C(=C\C=C\c1ccccc1[N+](=O)[O-])C(=O)NCc1ccccc1	13µM*	-26	-130%	28µM*	-5	?
O=C(CCN1CCN(c2ccccc2F)CC1)Nc1cccc(F)c1	?	-63*	-19%	6%	15	i
O=C(N/N=C/c1ccccn1)c1cc(-c2ccccc2)nc2ccccc12	10µM*	0	-22%	nt	-20	?
Cn1c(C2CCC2)nc2cc(C(=O)N3CCOc4ccccc4C3)cc(NC(=O)C3CCCO3)c21 (stereo unspecified)	nt	nt	nt	nt	nt	i
CC(NC(=S)NCCc1ccccc1)C(c1cccs1)N1CCN(Cc2ccccc2)CC1 (stereo unspecified)	?	-79*	-43%	?	-13	?
CCOc1cccc(C2c3[nH]c4ccccc4c3CCN2C(=O)Cc2cccc(OCC)c2OCC)c1 (stereo unspecified)	-26%	nt	-3%	-4%	7	?
COc1cc(C2NC(=O)NC(C)=C2C(=O)OCC2CCCO2)ccc1O (stereo unspecified)	23%	13	6%	1%	31*	i
OCCNCCSc1ccc(Cl)cc1	9%	2	-5%	nt	-4	i
CCCCCCCCCCCCCCCCn1cc[n+](CC(C)=O)c1	20µM*	-24	-104%	?	3	30µM*
CC(C)(C)c1ccc(C(=O)N2CCC2(C)C(=O)Nc2cccc3ncccc23)cc1 (stereo unspecified)	0%	-17	-7%	-12%	84*	?
O=[N+]([O-])c1cc(-c2ncccn2)c([N+](=O)[O-])s1	11µM*	-104*	-96%	?	-19	nt
CCC1=C2CC[C@H]3C(=O)N(C)C(=O)[C@H]3[C@H]2[C@@]2(Cc3ccccc3)C(=NCCOC)OC(=O)N2C1=O	-5%	4	-13%	5%	38*	i
CCCN(C(=O)Cc1coc2cc(OC)ccc12)C1CCS(=O)(=O)C1 (stereo unspecified)	-2%	-52*	2%	0%	-8	i
Cc1ccccc1-c1noc(-c2ccc(N3CCN(C)CC3)c([N+](=O)[O-])c2)n1	?	nt	18%	9%	-11	i
CNC[C@@H]1CC[C@@H](N)[C@@H](O[C@H]2[C@H](O)[C@@H](O[C@H]3OC[C@](C)(O)[C@H](NC)[C@H]3O)[C@H](N)C[C@@H]2N)O1	nt	nt	nt	nt	2	i
CCCc1sc(N/N=C/c2ccccn2)nc1-c1ccc(Br)cc1	?	2	-17%	2.8µM*	6	nt
COc1cc(/C=N/NC(=O)Nc2ccccc2)ccc1OC(C)=O	7%	5	-8%	77%	2	i
CCOc1c(Cl)cc(Cl)cc1CNCCSc1nnnn1C	-9%	nt	-13%	1%	1	i
CCc1ccccc1NC(=O)Cn1c(=O)n(CC(=O)NCCc2ccccc2)c(=O)c2ccccc21	2%	nt	-6%	-7%	-9	i
CC#CCC(C)[C@H](O)/C=C/[C@@H]1[C@H]2c3cccc(CCCC(=O)O)c3O[C@H]2C[C@H]1O (stereo partly specified)	nt	nt	nt	nt	15	i
CC[n+]1cccc(Br)c1	-5%	nt	-30%	nt	nt	nt
